About 2,000 (36%) of roughly 5,500 compounds were called active. About 18% were inconclusive and are not listed. Rule as the data show it: active = normalized growth mostly below about 0.91 (no sharp cut-off); inconclusive = no clear call, values can overlap the other calls; inactive = mostly above about 0.92. The list shows a part of the results.
Assay: chemical genetic growth profiling, strain panel (AID 1159580);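 also: tested at 20 µM; growth read once vehicle control cultures reached saturation at 30 °C; 1 = growth at the plate median or of vehicle wells; lower values mean less growth of the strain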
Details: growth OD
[1] = S. cerevisiae deletion strains, locus YAL013W, strain DEP1, stronger effect = lower value
[2] = S. cerevisiae deletion strains, locus YBR229C, strain ROT2, stronger effect = lower value
[3] = S. cerevisiae deletion strains, locus YDL101C, strain DUN1, stronger effect = lower value
[4] = S. cerevisiae deletion strains, locus YDL134C, strain PPH21, stronger effect = lower value
[5] = S. cerevisiae deletion strains, locus YDR150W, strain NUM1, stronger effect = lower value
[6] = S. cerevisiae deletion strains, locus YEL061C, strain CIN8, stronger effect = lower value
[7] = S. cerevisiae deletion strains, locus YGR078C, strain PAC10, stronger effect = lower value
[8] = S. cerevisiae deletion strains, locus YHR030C, strain SLT2, stronger effect = lower value
[9] = S. cerevisiae deletion strains, locus YHR087W, strain rtc3, stronger effect = lower value
[10] = S. cerevisiae deletion strains, locus YJR075W, strain HOC1, stronger effect = lower value
[11] = S. cerevisiae deletion strains, locus YLR039C, strain RIC1, stronger effect = lower value
[12] = S. cerevisiae deletion strains, locus YLR058C, strain SHM2 (second series), stronger effect = lower value
[13] = S. cerevisiae deletion strains, locus YLR085C, strain ARP6, stronger effect = lower value
[14] = S. cerevisiae deletion strains, locus YLR262C, strain YPT6, stronger effect = lower value
[15] = S. cerevisiae deletion strains, locus YML094W, strain GIM5, stronger effect = lower value
[16] = S. cerevisiae deletion strains, locus YMR219W, strain ESC1, stronger effect = lower value
[17] = S. cerevisiae deletion strains, locus YMR263W, strain SAP30, stronger effect = lower value
[18] = S. cerevisiae deletion strains, locus YMR307W, strain GAS1, stronger effect = lower value
[19] = S. cerevisiae deletion strains, locus YNL153C, strain GIM3, stronger effect = lower value
[20] = S. cerevisiae deletion strains, locus YNL298W, strain CLA4 (second series), stronger effect = lower value
[21] = S. cerevisiae deletion strains, locus YNL322C, strain KRE1, stronger effect = lower value
[22] = S. cerevisiae deletion strains, locus YNR030W, strain Alg12, stronger effect = lower value
[23] = S. cerevisiae deletion strains, locus YOL006C, strain TOP1, stronger effect = lower value
[24] = S. cerevisiae deletion strains, locus YPL055C, strain LGE1, stronger effect = lower value
[25] = S. cerevisiae deletion strains, locus YPL241C, strain CIN2, stronger effect = lower value
[26] = S. cerevisiae deletion strains, locus YPR135W, strain CTF4, stronger effect = lower value
[27] = S. cerevisiae strains, strain wild type, stronger effect = lower value

Measured: normalized growth

CCc1cccc(C)c1NC(=O)N1CCN(C(=O)OC(C)(C)C)CC1
inactive: [1] 0.992 | [2] 0.99 | [3] 0.987 | [4] 1.01 | [5] 1.03 | [6] 1.01 | [7] 1 | [8] 1.01 | [9] 0.995 | S. cerevisiae deletion strains, locus YJR043C, strain POL32, stronger effect = lower value 1 | [10] 0.988 | [11] 1.04 | [12] 0.99 | [13] 1 | [14] 0.984 | [15] 0.991 | [16] 0.984 | [17] 1.01 | [18] 1.05 | [19] 0.994 | [20] 1.02 | [21] 0.999 | [22] 1.01 | [23] 1.01 | [24] 0.987 | [25] 1.03 | [26] 1.01 | [27] 1

CC(N)=NCc1cccc(CN)c1
inactive: [1] 1.02 | S. cerevisiae deletion strains, locus YAL040C, strain CLN3, stronger effect = lower value 1.01 | S. cerevisiae deletion strains, locus YCL061C, strain MRC1 (second series), stronger effect = lower value 1.01 | [5] 1.01 | S. cerevisiae deletion strains, locus YDR363W, strain ESC2, stronger effect = lower value 1.02 | S. cerevisiae deletion strains, locus YER002W, strain NOP16, stronger effect = lower value 1.03 | [18] 1.03 | S. cerevisiae deletion strains, locus YNL175C, strain NOP13, stronger effect = lower value 1.02 | S. cerevisiae deletion strains, locus YNL197C, strain WHI3, stronger effect = lower value 1 | S. cerevisiae deletion strains, locus YNL224C, strain SQS1, stronger effect = lower value 1 | S. cerevisiae deletion strains, locus YOR083W, strain WHI5 (second series), stronger effect = lower value 0.996 | [25] 1.01

CCSC(SCC)[C@H](O)[C@@H](O)[C@H](O)CO
inactive: [1] 0.976 | [2] 0.992 | [3] 0.993 | [4] 1.01 | [5] 0.995 | [6] 0.998 | [7] 0.981 | [8] 0.939 | [9] 0.98 | [10] 0.994 | [11] 0.992 | [12] 0.993 | [13] 1.05 | [14] 0.904 | [15] 1.02 | [16] 1 | [17] 0.994 | S. cerevisiae deletion strains, locus YNL128W, strain TEP1, stronger effect = lower value 1 | [19] 0.988 | [20] 0.988 | [21] 0.985 | [22] 0.992 | [23] 1.01 | [24] 1 | [25] 1.04 | [26] 0.922 | [27] 0.992

From PubChem BioAssay AID1159580 (chemical genetic matrix, 2015)
